Inconclusive results are not listed. A number with no mark means an inactive call. Active and inactive are the calls of the source. The call rests on the fitted dose curve; in most records, active means well fitted cell-killing curve with a large enough effect; inconclusive means small, poorly fitted or top-dose-only effect, or effect the other way; inactive means no such curve, though single readings can be large or run the other way.
Legend:
[1] = Quantitative High-Throughput drug screen in 47 multiple myeloma cell lines against the NCATS MIPE library collection: MM1R_ATCC cell viability assay (AID 1918981); further: nearly all actives have a fitted effect of over 35% in size; further: potency means the concentration at half of the fitted maximal effect
In short: (§1)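 ATP-based CellTiter-Glo luminescence after 48 h drug exposure (37 °C, 5% CO2) of 500 myeloma cells per well. DMSO-only wells set 100% viability, media-only wells 0%; MIPE 4.0 library added by pin tool.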

[2] = Quantitative High-Throughput drug screen in 47 multiple myeloma cell lines against the NCATS MIPE library collection: LP1_DSMZ cell viability assay (AID 1918982); further: nearly all actives have a fitted effect of over 35% in size
In short: as §1

[3] = Quantitative High-Throughput drug screen in 47 multiple myeloma cell lines against the NCATS MIPE library collection: OCIMY5_PLB cell viability assay (AID 1918988); further: potency means the concentration at half of the fitted maximal effect; nearly all actives have a fitted effect of over 65% in size
In short: as §1

[4] = Quantitative High-Throughput drug screen in 47 multiple myeloma cell lines against the NCATS MIPE library collection: OPM1_PLB cell viability assay (AID 1918989); further: nearly all actives have a fitted effect of over 40% in size; further: potency means the concentration at half of the fitted maximal effect
In short: as §1

[5] = Quantitative High-Throughput drug screen in 47 multiple myeloma cell lines against the NCATS MIPE library collection: U266_ATCC cell viability assay (AID 1919864); further: nearly all actives have a fitted effect of over 35% in size; further: potency means the concentration at half of the fitted maximal effect
In short: as §1

[6] = Quantitative High-Throughput drug screen in 47 multiple myeloma cell lines against the NCATS MIPE library collection: XG6_PLB cell viability assay (AID 1919865); further: nearly all actives have a fitted effect of over 40% in size; further: potency means the concentration at half of the fitted maximal effect
In short: as §1

[7] = Quantitative High-Throughput drug screen in 47 multiple myeloma cell lines against the NCATS MIPE library collection: XG1_PLB cell viability assay (AID 1919866); further: nearly all actives have a fitted effect of over 35% in size; further: potency means the concentration at half of the fitted maximal effect
In short: as §1

[8] = Quantitative High-Throughput drug screen in 47 multiple myeloma cell lines against the NCATS MIPE library collection: PE2_PLB cell viability assay (AID 1919869); further: nearly all actives have a fitted effect of over 35% in size; further: potency means the concentration at half of the fitted maximal effect
In short: as §1

[9] = Quantitative High-Throughput drug screen in 47 multiple myeloma cell lines against the NCATS MIPE library collection: RPMI8226_ATCC cell viability assay (AID 1919871); further: nearly all actives have a fitted effect of over 30% in size; further: potency means the concentration at half of the fitted maximal effect
In short: as §1

[10] = Quantitative High-Throughput drug screen in 47 multiple myeloma cell lines against the NCATS MIPE library collection: OPM2_DSMZ cell viability assay (AID 1919872); further: nearly all actives have a fitted effect of over 30% in size; further: potency means the concentration at half of the fitted maximal effect
In short: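 Luminescent ATP measurement with CellTiter-Glo gives viability, scaled between DMSO-only wells (100%) and media-only wells (0%). Cells, 500 per well, faced library compounds for 48 hours at 37C.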

[11] = Quantitative High-Throughput drug screen in 47 multiple myeloma cell lines against the NCATS MIPE library collection: KMS11_JCRBsus cell viability assay (AID 1919873); further: nearly all actives have a fitted effect of over 50% in size; further: potency means the concentration at half of the fitted maximal effect
In short: as §1

[12] = Quantitative High-Throughput drug screen in 47 multiple myeloma cell lines against the NCATS MIPE library collection: KMS28PE_JCRB cell viability assay (AID 1918983); further: nearly all actives have a fitted effect of over 35% in size; further: potency means the concentration at half of the fitted maximal effect
In short: as §1

[13] = Quantitative High-Throughput drug screen in 47 multiple myeloma cell lines against the NCATS MIPE library collection: L363_DSMZ cell viability assay (AID 1918984); conditions: L363 myeloma viability, CellTiter-Glo ATP luminescence, 48 h; viability (% of control): at 45.8 µM (top of the series); further: nearly all actives have a fitted effect of over 40% in size; further: potency means the concentration at half of the fitted maximal effect
In short: as §1

[14] = Quantitative High-Throughput drug screen in 47 multiple myeloma cell lines against the NCATS MIPE library collection: KMS34_JCRB cell viability assay (AID 1918985); further: nearly all actives have a fitted effect of over 40% in size; further: potency means the concentration at half of the fitted maximal effect
In short: as §1

[15] = Quantitative High-Throughput drug screen in 47 multiple myeloma cell lines against the NCATS MIPE library collection: UTMC2_PLB cell viability assay (AID 1919868); conditions: CellTiter-Glo ATP luminescence, 48 h; viability (% of DMSO control): at 45.8 µM (top of the series); further: nearly all actives have a fitted effect of over 55% in size; further: potency means the concentration at half of the fitted maximal effect
In short: as §1

[16] = Quantitative High-Throughput drug screen in 47 multiple myeloma cell lines against the NCATS MIPE library collection: KMS28BM_JCRB cell viability assay (AID 1919874); further: nearly all actives have a fitted effect of over 35% in size; further: potency means the concentration at half of the fitted maximal effect
In short: as §1

[17] = Quantitative High-Throughput drug screen in 47 multiple myeloma cell lines against the NCATS MIPE library collection: SKMM1_PLB cell viability assay (AID 1919863); conditions: SKMM1 myeloma viability, CellTiter-Glo ATP, 48 h; viability: stronger effect = lower value
In short: as §1

[18] = Quantitative High-Throughput drug screen in 47 multiple myeloma cell lines against the NCATS MIPE library collection: VP6_DJ cell viability assay (AID 1919867)
In short: as §1

[19] = Quantitative High-Throughput drug screen in 47 multiple myeloma cell lines against the NCATS MIPE library collection: PCM6_Riken cell viability assay (AID 1919870); further: nearly all actives have a fitted effect of over 30% in size; further: potency means the concentration at half of the fitted maximal effect
In short: as §1

[20] = Quantitative High-Throughput drug screen in 47 multiple myeloma cell lines against the NCATS MIPE library collection: OCIMY7_PLB cell viability assay (AID 1918987); conditions: OCI-MY7 myeloma viability, CellTiter-Glo ATP, 48 h; viability (% of DMSO): at 45.8 µM (top of the series); further: potency means the concentration at half of the fitted maximal effect; nearly all actives have a fitted effect of over 65% in size
In short: as §1

| SMILES | Potency [1] | Potency [2] | Potency [3] | Potency [4] | Potency [5] | Potency [6] | Potency [7] | Potency [8] | Potency [9] | Potency [10] | Potency [11] | Potency [12] | Potency [13] | Potency [14] | Potency [15] | Potency [16] | Potency [17] | Potency [18] | Potency [19] | Potency [20] |
| --- | --- | --- | --- | --- | --- | --- | --- | --- | --- | --- | --- | --- | --- | --- | --- | --- | --- | --- | --- | --- |
| O=C(O)CCNc1cc(N2CCc3ccccc3CC2)nc(-c2ccccn2)n1 | 16.6 µM (active) | inactive | 23.5 µM (active) | 5.26 µM (active) | inactive | inactive | 20.9 µM (active) | inactive | inactive | inactive | inactive | – | – | – | – | – | – | – | – | – |
| CCN1C[C@H](C)n2c(c(O)c3c(=O)n(Cc4ccc(F)c(Cl)c4)nc(C(=O)NC)c32)C1=O | 3.32 µM (active) | – | – | inactive | – | inactive | – | inactive | – | inactive | inactive | inactive | inactive | inactive | inactive | 13.2 µM (active) | – | – | – | – |
| Cc1cnc(Nc2cccc(CN3CCOCC3)c2)nc1Nc1cccc(S(=O)(=O)NC(C)(C)C)c1 | 10.5 µM (active) | – | 3.72 µM (active) | 1.48 µM (active) | – | – | 1.05 µM (active) | 1.87 µM (active) | – | 9.35 µM (active) | – | 14.8 µM (active) | 5.26 µM (active) | 3.32 µM (active) | 1.18 µM (active) | – | 7.43 µM (active) | 2.96 µM (active) | 6.62 µM (active) | – |
| O=C(c1ccc(C=Cc2n[nH]c3ccccc23)cc1)N1CCNCC1 | 13.2 µM (active) | – | 14.8 µM (active) | 2.64 µM (active) | – | 14.8 µM (active) | 0.833 µM (active) | 5.9 µM (active) | – | 10.5 µM (active) | 1.05 µM (active) | 6.62 µM (active) | 3.72 µM (active) | 10.5 µM (active) | 0.332 µM (active) | – | – | 3.72 µM (active) | 16.6 µM (active) | – |
| CC(O)=C(C#N)C(=O)Nc1ccc(C(F)(F)F)cc1 | 16.6 µM (active) | – | 16.6 µM (active) | 16.6 µM (active) | 23.5 µM (active) | 18.7 µM (active) | 16.6 µM (active) | 8.33 µM (active) | – | inactive | – | 16.6 µM (active) | inactive | 18.7 µM (active) | 33.2 µM (active) | – | 18.7 µM (active) | – | 20.9 µM (active) | – |
| OC1CCC(Nc2ncc3nc(Nc4c(F)cc(F)cc4F)n([C@@H]4CCOC4)c3n2)CC1 (stereo partly drawn) | 10.5 µM (active) | – | – | 20.9 µM (active) | – | – | 13.2 µM (active) | – | – | – | – | inactive | 5.26 µM (active) | 23.5 µM (active) | inactive | – | 18.7 µM (active) | 11.8 µM (active) | 18.7 µM (active) | – |
| Cc1ccc(NC(=O)c2ccc(CN3CCN(C)CC3)cc2)cc1Nc1nc(-c2cccnc2)cs1 | 20.9 µM (active) | – | 23.5 µM (active) | 9.35 µM (active) | 23.5 µM (active) | 7.43 µM (active) | 13.2 µM (active) | 11.8 µM (active) | 18.7 µM (active) | – | 10.5 µM (active) | 16.6 µM (active) | 9.35 µM (active) | – | – | 20.9 µM (active) | 23.5 µM (active) | 8.33 µM (active) | 4.18 µM (active) | 14.8 µM (active) |
| CN[C@@H](C)[C@H]1[C@H](O)C[C@@]2(C)[C@@H]3CC[C@H]4C(C)(C)[C@@H](NC)CC[C@@]45C[C@@]35CC[C@]12C | inactive | – | – | inactive | inactive | 23.5 µM (active) | – | inactive | inactive | inactive | – | inactive | inactive | inactive | – | inactive | – | – | – | – |
| CC(C)(C)c1nc(-c2cccc(NS(=O)(=O)c3c(F)cccc3F)c2F)c(-c2ccnc(N)n2)s1 | 18.7 µM (active) | – | 1.32 µM (active) | 18.7 µM (active) | 5.9 µM (active) | – | 10.5 µM (active) | 5.9 µM (active) | 13.2 µM (active) | 3.32 µM (active) | – | inactive | 16.6 µM (active) | – | inactive | inactive | – | 2.96 µM (active) | – | 0.209 µM (active) |
| CN(C)CCCNC(=O)c1ccc(-c2cc(O)c3ncccc3c2)cc1 | 20.9 µM (active) | – | 20.9 µM (active) | 16.6 µM (active) | 20.9 µM (active) | – | – | – | 18.7 µM (active) | – | 23.5 µM (active) | 9.35 µM (active) | 20.9 µM (active) | – | – | – | – | – | inactive | – |
| O=C1CCCC(=O)C1C(=O)c1ccc(C(F)(F)F)cc1[N+](=O)[O-] | inactive | – | – | inactive | – | inactive | inactive | inactive | – | – | inactive | inactive | inactive | – | – | inactive | – | – | inactive | – |

— PubChem BioAssay (NCATS)
